Bioassay records as filed in PubChem.
ClpP mod = qHTS Assay for Activators of ClpP. Potency, µM (series often up to 57.5 µM). purified B. subtilis ClpP, FRET peptide cleavage, 20 min. 1.9% of 340,000 active. AID 651965, 2013; active means well fitted falling curve with a large enough effect; inconclusive means small, poorly fitted or top-dose-only effect; inactive means no such curve, though single readings can be large or run the other way; further: the source files actives as falling curves though it sought activators and does not explain the sign; nearly all actives have a fitted effect of over 65% in size
Target sequence (P80244 whole entry, looked up): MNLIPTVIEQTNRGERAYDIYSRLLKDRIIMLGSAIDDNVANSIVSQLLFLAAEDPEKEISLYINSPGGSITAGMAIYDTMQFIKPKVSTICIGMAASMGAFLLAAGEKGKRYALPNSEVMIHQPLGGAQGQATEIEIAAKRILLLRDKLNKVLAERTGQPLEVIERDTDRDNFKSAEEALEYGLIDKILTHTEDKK
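ClpP 10 microg/mL final, pH 8 Tris/KCl buffer with BSA, glycerol, Tween-20; compound pinned in; FRET-FV substrate; RT 20 min; Ex320/Em430; ΔFRET vs ADEP 5.8 microM, DMSO, no enzyme.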
Menin-MLL FL inh = menin-MLL binding inhibition, fluorescein peptide. Fluorescence polarization, fluorescein-MLL peptide displacement from menin. FP activity change, % at 61.4 µM. 290,000 tested, under 10 active; active means well fitted curve in the direction sought with a large enough effect in the polarisation, not every such curve was filed as active; inconclusive means small, poorly fitted or top-dose-only effect, or effect the other way, or a change in a side signal; inactive means no such curve, though single readings can be large or run the other way; the % refers to the polarisation
PINK1 modulator = modulators of PINK1 expression. AID 624263. Potency, µM (highest dose often 76.6 µM), usual class: activators. 0.2% of 410,000 active. PINK1 immunofluorescence, high-content cytometry, 24 h; active means well fitted activation curve with a large enough effect; inconclusive means small, poorly fitted or top-dose-only effect; cell line not stated here; further: nearly all actives have a fitted effect of over 65% in size
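Readout is PINK1 immunofluorescence, quantified alongside mitochondrial, cell and nuclear markers by laser-scanning microplate cytometry. Cells from a stable line were exposed to compound titrations (5 concentrations) for 24 hours, with CCCP controls.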
Epigenetic reg = epigenetic control regulation, reporter derepression. murine LDR cells, GFP reporter derepression, 30 h. Potency, µM (doses to about 53.9 µM), usual class: activators. 0.2% of 280,000 active. AID 1865; active means well fitted activation curve with a large enough effect; inconclusive means small, poorly fitted or top-dose-only effect; further: nearly all actives have a fitted effect of over 60% in size
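Derepression of a silenced CMV-GFP reporter in murine LDR cells is scored by enumerating GFP-positive cells with a laser-scanning microplate cytometer after 30 hours of treatment at 37 C.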
CXXC DNA block = inhibitors of human MLL CXXC domain-DNA interaction | Q03164 | MLL-CXXC / FITC-HOXA9 DNA fluorescence polarization | Potency, µM (doses to about 115 µM), usual class: inhibitors | 0.037% of 290,000 active; active means well fitted inhibition curve with a large enough effect in the polarisation, with a control signal flat, not every such curve was filed as active; inconclusive means small, poorly fitted or top-dose-only effect, or effect the other way, or a change in a side signal; inactive means no such curve, though single readings can be large or run the other way; the % refers to the polarisation
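Purified MLL-CXXC (added from a 7 uM solution) was preincubated 5 min at ambient with pinned compounds in 50 mM Tris-HCl pH 7.5, 50 mM NaCl, 1 mM DTT, 0.05% BSA. Fluorescein-labeled HOX-A9 DNA (50 nM solution) followed, 30 min, then polarization read.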
Menin MLL FP TR = inhibitors of human menin-MLL interaction, mutant MLL peptide. O00255. Menin + Texas Red MLL mutant peptide, fluorescence polarization. Potency, µM (series often up to 61.6 µM), most hits filed as inhibitors. 0.23% of 270,000 active. AID 1768; active means well fitted inhibition curve with a large enough effect in the polarisation, with a control signal flat, not every such curve was filed as active; inconclusive means small, poorly fitted or top-dose-only effect, or effect the other way, or a change in a side signal; inactive means no such curve, though single readings can be large or run the other way; the % refers to the polarisation
Target sequence (O00255 whole entry, looked up): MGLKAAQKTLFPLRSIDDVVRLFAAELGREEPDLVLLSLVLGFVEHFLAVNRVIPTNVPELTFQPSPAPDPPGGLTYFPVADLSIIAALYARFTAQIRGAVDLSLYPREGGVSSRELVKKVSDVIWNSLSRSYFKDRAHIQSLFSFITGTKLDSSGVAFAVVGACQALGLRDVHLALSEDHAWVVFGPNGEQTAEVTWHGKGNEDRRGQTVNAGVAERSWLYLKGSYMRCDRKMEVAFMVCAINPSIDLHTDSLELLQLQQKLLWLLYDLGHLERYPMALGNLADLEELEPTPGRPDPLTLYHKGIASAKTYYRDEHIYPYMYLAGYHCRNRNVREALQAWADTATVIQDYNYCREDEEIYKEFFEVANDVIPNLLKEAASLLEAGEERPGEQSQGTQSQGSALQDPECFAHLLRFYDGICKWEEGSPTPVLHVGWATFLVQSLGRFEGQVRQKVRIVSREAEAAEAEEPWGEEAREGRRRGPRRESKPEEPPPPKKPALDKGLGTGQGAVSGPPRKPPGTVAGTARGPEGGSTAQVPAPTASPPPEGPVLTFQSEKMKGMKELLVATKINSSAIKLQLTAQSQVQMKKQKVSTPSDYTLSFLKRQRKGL
Of the large screens only hits and unclear results are named; the others gave an inactive call. The list is not random: actives were taken first. Their share in the collection is about 1.9%.

Cc1cccc(C(=O)Oc2ccc3ccc(O)cc3c2)c1	none (no result: Epigenetic reg)
c1ccc(-c2nnc(-c3ccco3)o2)cc1	ClpP mod 14.1µM
CCCCCCCCn1c2c(c(=N)c3ccccc31)CCC2	PINK1 modulator 13µM (no result: ClpP mod)
COc1ccccc1CNC(=O)c1cnn(-c2nccc(-c3cccs3)n2)c1C	none (no result: ClpP mod, Menin-MLL FL inh, Epigenetic reg, CXXC DNA block, Menin MLL FP TR)
CCN(CC)c1ccc(/C=N/NC(=O)c2c[nH]c3ccccc23)cc1	ClpP mod 32µM, Menin MLL FP TR inconclusive
COc1cc(/C=C2/SC(=S)N(Cc3ccccc3)C2=O)cc(Cl)c1O	Menin-MLL FL inh inconclusive, CXXC DNA block inconclusive, Menin MLL FP TR inconclusive (no result: Epigenetic reg)
CCN(C(=O)CSc1nc2nc(C)cc(C)n2n1)C1CCS(=O)(=O)C1 (stereo unspecified)	ClpP mod 16µM
CC1CCN(C(=O)COC(=O)CCCN2C(=O)c3cccc4cccc(c34)C2=O)CC1	ClpP mod 31.6µM (no result: Menin-MLL FL inh, Epigenetic reg, Menin MLL FP TR)
Cc1ccccc1C(=O)NCC(=O)NC1CC1	none (no result: Menin-MLL FL inh, Epigenetic reg, CXXC DNA block, Menin MLL FP TR)
O=C(NC1CCCCC1)c1cc(Nc2ccccc2)nc2ccccc12	none (no result: Menin-MLL FL inh, CXXC DNA block, Menin MLL FP TR)
COC(=O)c1[nH]c2ccc(F)cc2c1NC(=O)CCN1CC(C)OC(C)C1 (stereo unspecified)	ClpP mod 16µM
COC(=O)c1[nH]c2cc(OC)ccc2c1NC(=O)CCN1CCN(c2cccc(C)c2C)CC1	ClpP mod 25µM
O=S(=O)(c1cccc(Br)c1)N1CCN(c2nc(-c3cccs3)nc3ccccc23)CC1	ClpP mod inconclusive (no result: Menin-MLL FL inh, Epigenetic reg, CXXC DNA block, Menin MLL FP TR)
CC(=O)Nc1nonc1-c1nc2ccccc2n1N(C(C)=O)C(C)=O	ClpP mod 28µM
Cc1ccc(NC(=O)/C=C/c2ccc([N+](=O)[O-])s2)cc1	Menin-MLL FL inh inconclusive, PINK1 modulator inconclusive, Epigenetic reg 8.9µM
CCOc1ccc(Nc2sc(C(=O)c3cccc(OC)c3)c(N)c2S(=O)(=O)c2ccccc2)cc1	none (no result: Menin-MLL FL inh, CXXC DNA block, Menin MLL FP TR)
CN(C)/[N+]([O-])=N/Oc1ccc([N+](=O)[O-])cc1[N+](=O)[O-]	none (no result: ClpP mod, Menin-MLL FL inh, Epigenetic reg, CXXC DNA block, Menin MLL FP TR)
CCCCOC(=O)c1ccc(NC(=O)c2cc(-c3cccs3)on2)cc1	none (no result: Menin-MLL FL inh, CXXC DNA block, Menin MLL FP TR)
O=C(Nc1ccc(N2CCOCC2)c(Cl)c1)c1ccc([N+](=O)[O-])o1	Menin MLL FP TR inconclusive
CC1CN(CC(=O)NCCc2ccncc2)Cc2ccccc2O1 (stereo unspecified)	none (no result: ClpP mod, Menin-MLL FL inh, Epigenetic reg, CXXC DNA block, Menin MLL FP TR)
CC[C@H](C)[C@H]1O[C@]2(CC[C@@H]1C)C[C@@H]1C[C@@H](C/C=C(\C)[C@H](O[C@@H]3C[C@H](OC)[C@H](O[C@@H]4C[C@H](OC)[C@@H](O)[C@H](C)O4)[C@H](C)O3)[C@@H](C)/C=C/C=C3\CO[C@@H]4[C@H](O)C(C)=C[C@@H](C(=O)O1)[C@]34O)O2	none (no result: ClpP mod, PINK1 modulator)
O=C(NN1C(=O)c2ccc3c4c(ccc(c24)C1=O)CC3)c1ccc(Br)cc1	ClpP mod 13µM
CCOC(=O)c1[nH]c2ccc(F)cc2c1NC(=O)C(C)N1CCc2cc(OC)c(OC)cc2C1 (stereo unspecified)	ClpP mod 20µM
Cc1ccc(NS(=O)(=O)c2ccc(NC(=O)C3CCCO3)cc2)cc1 (stereo unspecified)	ClpP mod 31.6µM
COc1ccc(-c2ccc(-c3noc(-c4ccco4)n3)c(OC)n2)cc1	ClpP mod 28µM, Epigenetic reg inconclusive
CCCN1CNc2c(c(=O)[nH]c(=S)n2CCc2ccccc2C)C1	none (no result: Menin-MLL FL inh, Epigenetic reg, CXXC DNA block, Menin MLL FP TR)
COc1ccc(Nc2nc(N)c([N+](=O)[O-])c(N3CCOCC3)n2)cc1	none (no result: Menin MLL FP TR)
COc1ccc(C(=O)Nc2ccccc2C(=O)N/N=C/c2cccc3ccccc23)cc1	ClpP mod inconclusive, Menin MLL FP TR 28µM
COc1ccc(OC)c(/C=N/NC(=O)CNC(=O)c2cccc3ccccc23)c1	ClpP mod 18µM (no result: Epigenetic reg)
COc1cccc(CNC(=O)c2c(OC)cc(=O)n3c2CCN(C(=O)c2csc(C)n2)CC3)c1	none (no result: ClpP mod, Menin-MLL FL inh, Epigenetic reg, CXXC DNA block, Menin MLL FP TR)
CCc1ccc(CNc2ccc(O)cc2)cc1	Menin MLL FP TR 35µM
COc1cc(OC)c(OC)cc1CNC1CCCCCC1	Menin MLL FP TR inconclusive
CC(C)c1cc(-c2cc(C(=O)NCc3ccccc3)on2)nc(NCC2CC2)n1	ClpP mod 32µM (no result: Menin MLL FP TR)
COc1ccc(C(=O)Oc2ccc(/C=N/NC(=O)c3ccccc3OC)cc2[N+](=O)[O-])cc1	ClpP mod 28µM
O=C(NCC1Cc2cccc(-c3ncccn3)c2O1)C1CCOC1 (stereo unspecified)	none (no result: ClpP mod, Menin-MLL FL inh, Epigenetic reg, CXXC DNA block, Menin MLL FP TR)
Cc1cc2c(cc1C)N[C@]1(C[C@H]3CCCC(=O)N4CC[C@@H](C1)[C@@H]34)C(=NCc1ccccc1)N2	none (no result: Menin-MLL FL inh, PINK1 modulator, Epigenetic reg, CXXC DNA block, Menin MLL FP TR)
CCOc1ccc(NC(=O)c2ccc(-c3ccccc3)s2)cc1	none (no result: Menin-MLL FL inh, CXXC DNA block, Menin MLL FP TR)
C=CCn1c(SCC(=O)Nc2ccc(-c3nc4ccc(C)cc4s3)cc2)nnc1-c1ccncc1	ClpP mod 3.55µM
CCOc1ccc(OC(=O)c2cccc(S(=O)(=O)N3CCN(C)CC3)c2)cc1	ClpP mod 31.6µM (no result: Menin-MLL FL inh, Epigenetic reg, CXXC DNA block, Menin MLL FP TR)
COc1ccccc1/C=C/c1nc2ccccc2[nH]1	none (no result: Menin-MLL FL inh, Epigenetic reg, CXXC DNA block, Menin MLL FP TR)
Cc1ccc(-n2c(=O)c3cccnc3n2CC(=O)Nc2cc(Cl)ccc2C)cc1	none (no result: Menin-MLL FL inh, CXXC DNA block, Menin MLL FP TR)
O=C(O)CCCCCn1c(SCC(=O)c2ccc(O)c(O)c2)nc2ccsc2c1=O	ClpP mod 7.94µM
CC1Cc2ccccc2N1C(=O)COc1nc2ccccc2nc1N1CCOCC1 (stereo unspecified)	ClpP mod 28µM
CCOc1nc(-c2ccc(C)cc2)ccc1-c1noc(COC)n1	ClpP mod 32µM
C=CCNC(=O)/C(C#N)=C/c1ccc2c(c1)OCCO2	none (no result: ClpP mod)
CC1=C(C(=O)Nc2cccc(C(F)(F)F)c2)C(c2ccccc2)n2ncnc2N1 (stereo unspecified)	none (no result: Menin-MLL FL inh, CXXC DNA block, Menin MLL FP TR)
CCOC(=O)c1oc2ccccc2c1NC(=O)CN1CCN(C)CC1	none
N#CC(C#N)=C(N)CSc1cccc[n+]1[O-]	Epigenetic reg 8.91µM (no result: ClpP mod)
Oc1ccc2ccccc2c1CN1CCN(c2ccccc2F)CC1	ClpP mod 11µM, Menin-MLL FL inh inconclusive
CCOC(=O)c1c(N)c(C#N)c2n1CCCC2	ClpP mod 32µM
